Rows were chosen to be rich in hits. Some 2.4% of all compounds tested hit in one or more screens of this group.
CHRM1 antagonist = antagonists of human M1 muscarinic receptor. P11229. CHO-K1 hM1, Fluo-8 calcium fluorescence, ACh EC80 antagonist. inhibition, % at 3 µM. actives 1.3% (n = 360,000). AID 588852;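 active means percent inhibition above its own plate's cutoff, namely the mean of that plate's compound wells plus 3 SD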;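 further: peak over basal fluorescence ratio during 140 s after agonist addition; 0% = ACh EC80 plus DMSO and 100% = DMSO alone without agonist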
Target sequence (P11229 whole entry, looked up): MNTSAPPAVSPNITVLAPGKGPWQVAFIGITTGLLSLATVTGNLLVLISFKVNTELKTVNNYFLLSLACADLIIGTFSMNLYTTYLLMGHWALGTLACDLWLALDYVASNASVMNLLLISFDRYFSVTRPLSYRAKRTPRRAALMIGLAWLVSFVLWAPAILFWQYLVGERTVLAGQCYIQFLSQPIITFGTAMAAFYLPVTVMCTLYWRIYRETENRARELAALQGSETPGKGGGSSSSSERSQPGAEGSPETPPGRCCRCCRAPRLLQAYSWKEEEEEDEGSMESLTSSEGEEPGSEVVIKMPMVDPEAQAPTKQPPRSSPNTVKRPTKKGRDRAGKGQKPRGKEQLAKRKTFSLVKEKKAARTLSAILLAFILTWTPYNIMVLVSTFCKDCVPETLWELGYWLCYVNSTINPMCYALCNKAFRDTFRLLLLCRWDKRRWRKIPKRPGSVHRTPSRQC
M1 ag parental = nonselective activator or artifact in parental CHO-K1 cells. activation, % at 3 µM. Fluo-8 calcium fluorescence; scaled to maximal ATP response, vehicle zero. actives 0.48% (n = 360,000); in the data active means activation above about 15%;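 further: untransfected CHO-K1 host cells lacking M1 receptor as counterscreen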
CHO-K1 Ca PAM = M1 PAM counterscreen hit in parental CHO-K1 cells. AID 602247. activation, % at 3 µM. actives 0.02% (n = 360,000). ATP EC20, Fluo-8 calcium fluorescence; 0% at ATP EC20, 100% at ATP max;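 active means activation above the run cutoff, the mean activation of all test compounds plus 3 SD, cut at about 40% in these data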;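 further: peak over basal fluorescence ratio in a 140 s read after ATP addition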
CHO-K1 Ca antag = counter-screen for M1 antagonists: effect in parental CHO-K1 cells | inhibition, % at 3 µM | actives 0.6% (n = 360,000) | ATP-induced calcium, Fluo-8 fluorescence;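 active means inhibition above a per-plate cutoff, the plate's mean sample inhibition plus 3 SD, cut at about 24% in these data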;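 further: 0% = DMSO plus EC80 ATP and 100% = DMSO alone without ATP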
CHRM1 agonist = agonists of human M1 muscarinic receptor. CHO-K1 hM1, Fluo-8 calcium fluorescence, agonist mode; 0% DMSO, 100% acetylcholine EC100. activation, % at 3 µM. AID 588814. P11229. actives 0.33% (n = 360,000);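 active means activation above the run's mean compound activation plus 3 SD, cut at about 16% in these data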;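 further: peak over basal fluorescence ratio within a 140 s kinetic read after compound addition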
CHRM1 PAM = human CHRM1 positive allosteric modulation | activation, % at 3 µM | actives 0.088% (n = 360,000) | P11229 | CHO-K1 hM1, Fluo-8 calcium fluorescence, ACh EC20; 0% = ACh EC20, 100% = maximal ACh | AID 588819; in the data active means activation above about 19%, passing the limit was not always enough
An asterisk follows results filed as active; ! = not confirmed by another sample.

SMILES | CHRM1 antagonist | M1 ag parental | CHO-K1 Ca PAM | CHO-K1 Ca antag | CHRM1 agonist | CHRM1 PAM
CC(C)CC1=NN2C(=N)/C(=C\c3coc4ccccc4c3=O)C(=O)N=C2S1 | 45.1* | 100.2* | -13.9 | 44.9* | 125.2* | -30.8
O=C(Nc1ccc(Cl)cc1)Nc1ccccc1CC[N+](=O)[O-] | 11.4 | 9.8 | -13.6 | 23.7* | 0.5 | -20.6
CCN1C(=NCCN2CCOCC2)N[C@@H](c2ccccc2)C(C(=O)OC)=C1C | 4.6 | -0.6 | -21.3 | 26.0* | -9.7 | -10.1
O=C(Nc1cccc(S(=O)(=O)NC2=NCCC2)c1)c1cn(-c2ccccc2)nc1-c1ccc(F)cc1 | 16.6 | 5.1 | 12.5 | -12.7 | -4.8 | 1.4
COc1ccc(C)cc1NC(=O)C(OC(=O)CNC(=O)c1cccc(F)c1)c1ccccc1 (stereo not drawn) | -4.2 | -0.1 | -16.4 | 30.6* | -6.7 | 11.5
CN(CCCN1CCCCC1)C(=O)c1cc(COc2ccc(F)cc2F)on1 | 38.4* | 0.3 | 4.5 | -4.5 | -6.7 | -20.8
Cn1c(N)c(C(=O)COC(=O)c2cc(S(=O)(=O)N3CCCCC3)ccc2Cl)c(=O)n(C)c1=O | 3.1 | 3.7 | 18.2 | -12.7 | -9.0 | -0.2
O=C(COc1ccc(S(=O)(=O)N2CCCC2)cc1Cl)NCc1cccnc1 | -7.7 | 1.1 | 3.9 | -5.5 | -5.0 | 6.6
O=C(NCCCN1CCCCC1)C1CCC(CNS(=O)(=O)c2cccc3nsnc23)CC1 (stereo not drawn) | 17.4 | -0.1 | 28.8 | -9.2 | -6.7 | -25.5
CCC(=O)c1ccc(OCc2ccccc2)c(OC)c1 | -11.1 | 0.2 | 16.7 | -14.1 | -8.8 | 4.8
C[C@H](CO)N1C[C@H](C)[C@@H](CN(C)Cc2ccc(Oc3ccccc3)cc2)Oc2c(NC(=O)c3ccncc3)cccc2C1=O | -3.9 | 0.8 | 46.0* | -31.9 | -9.3 | -0.3
CCN(CC)CCCn1c(C)cc2c(c1=O)C(c1cc(OC)c(OC)cc1OC)C(C#N)=C(N)O2 (stereo not drawn) | 24.9 | 1.5 | 17.8 | -3.3 | -4.9 | -11.4
O=C(N/C(=C/c1ccco1)C(=O)N1CCCCCC1)c1ccccc1 | -10.5 | 0.9 | 7.7 | -12.4 | -2.0 | 12.1
Cc1cc(C)c2c(CN3CCN(CCO)CC3)cc(=O)oc2c1 | 7.2 | -0.6 | -6.7 | 29.4* | -6.8 | -7.0
COc1ccc(CC(=O)N(Cc2ccccc2)c2ccccc2)cc1S(=O)(=O)N1CCOCC1 | 26.3* | 13.2 | 17.9 | -3.8 | 1.6 | -9.3
Cc1cc(C)cc(-c2nnc(SCC(=O)NCC3CCCO3)o2)c1 (stereo not drawn) | -24.5 | 0.2 | 12.7 | -15.7 | 0.7 | 28.4*
Cc1cc(C)c(NC(=O)C2CCCN2CCC(C)C)c(C)c1 (stereo not drawn) | -2.3 | 0.7 | 14.0 | -5.6 | -2.8 | 3.3
Cc1nc2ccccc2cc1OCc1ccc(Cl)cc1 | 21.6* | 5.5 | 8.3 | 14.6 | -2.4 | -12.2
O=C(O)CN=C(NS(=O)(=O)c1ccccc1)c1ccccc1 | -0.7 | 0.2 | 4.3 | -5.3 | 0.9 | 6.0
CCOc1ccccc1OCCC(=O)OCC(=O)c1ccc[nH]1 | 4.8 | 0.4 | 0.2 | -9.8 | -2.7 | 0.0
COc1ccc(N(C(=O)CNC(=O)c2cccs2)C(C(=O)NCC2CCCO2)c2ccccc2)cc1OC (stereo not drawn) | 9.0 | 3.1 | 5.4 | 15.9 | 5.6 | -9.9
CCOC(=O)c1c(C)n(C)c2ccc(OCC(O)CNCCc3ccccc3)cc12 (stereo not drawn) | -7.8 | 12.1 | 4.4 | 31.3* | -7.8 | 6.3
OC1C(O)C(O)C(O)C(O)C1O (stereo not drawn) | 99.9*! | -0.4 | 8.2 | -2.0 | -1.4 | -1.1
O=C(CN1CCCC1)NN=C(c1ccccc1)c1ccccc1 | 63.6* | 0.6 | 20.4 | -13.2 | -5.8 | -22.3
CC(=O)N1CCC(N(CCCOC(C)C)S(=O)(=O)c2ccc([N+](=O)[O-])cc2)CC1 | -18.4 | 0.3 | 11.2 | -13.5 | -2.1 | 15.7
CC(=O)CC(c1ccccc1)S(=O)(=O)c1ccc(C)cc1 (stereo not drawn) | 26.5* | 0.2 | -6.4 | 9.4 | -2.2 | -3.7
COc1ccc(/C(C)=N/NC(=O)c2ccc(CSc3nncn3C)cc2)cc1 | 13.4 | 15.4* | 15.1 | 8.9 | -2.7 | -4.9
CC1/C(=N/O)CC(c2ccccc2)NC1c1ccccc1 (stereo not drawn) | 15.2 | 0.2 | -6.5 | -4.6 | -12.2 | -13.0
